Results on three molecules are retold here after PubChem BioAssay AID1159580 (chemical genetic matrix, 2015).

Out of some 5,500 compounds screened, about 2,000 (36%) were called active. Roughly 18% stayed inconclusive and do not appear here. The list shows a part of the results. Values without a mark were called inactive. Rule as the data show it: active = normalized growth mostly below about 0.91 (no sharp cut-off); inconclusive = no clear call, values can overlap the other calls; inactive = mostly above about 0.92.

The nature of this test: chemical genetic growth profiling, strain panel (AID 1159580).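 Also: tested at 20 µM; growth read once vehicle control cultures reached saturation at 30 °C; 1 = growth at the plate median or of vehicle wells; lower values mean less growth of the strain.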 The settings on record: growth OD.
The mark [1] stands for this setting: S. cerevisiae deletion strains, locus YMR263W, strain SAP30, stronger effect = lower value.
Setting [2] is: S. cerevisiae deletion strains, locus YNL153C, strain GIM3, stronger effect = lower value.
Where [3] appears, read: S. cerevisiae deletion strains, locus YAL013W, strain DEP1, stronger effect = lower value.
The mark [4] stands for this setting: S. cerevisiae deletion strains, locus YBR229C, strain ROT2, stronger effect = lower value.
Where [5] appears, read: S. cerevisiae deletion strains, locus YDL101C, strain DUN1, stronger effect = lower value.
Setting [6] is: S. cerevisiae deletion strains, locus YDR150W, strain NUM1, stronger effect = lower value.
The mark [7] stands for this setting: S. cerevisiae deletion strains, locus YEL061C, strain CIN8, stronger effect = lower value.
Setting [8] is: S. cerevisiae deletion strains, locus YGR078C, strain PAC10, stronger effect = lower value.
[9] abbreviates: S. cerevisiae deletion strains, locus YHR030C, strain SLT2, stronger effect = lower value.
Where [10] appears, read: S. cerevisiae deletion strains, locus YHR087W, strain rtc3, stronger effect = lower value.
Setting [11] is: S. cerevisiae deletion strains, locus YJL187C, strain SWE1, stronger effect = lower value.
The mark [12] stands for this setting: S. cerevisiae deletion strains, locus YJR043C, strain POL32, stronger effect = lower value.
Setting [13] is: S. cerevisiae deletion strains, locus YJR075W, strain HOC1, stronger effect = lower value.
[14] abbreviates: S. cerevisiae deletion strains, locus YLR039C, strain RIC1, stronger effect = lower value.
Setting [15] is: S. cerevisiae deletion strains, locus YLR058C, strain SHM2 (second series), stronger effect = lower value.
The mark [16] stands for this setting: S. cerevisiae deletion strains, locus YLR085C, strain ARP6, stronger effect = lower value.
The mark [17] stands for this setting: S. cerevisiae deletion strains, locus YLR262C, strain YPT6, stronger effect = lower value.
The mark [18] stands for this setting: S. cerevisiae deletion strains, locus YML094W, strain GIM5, stronger effect = lower value.
Setting [19] is: S. cerevisiae deletion strains, locus YMR219W, strain ESC1, stronger effect = lower value.
[20] abbreviates: S. cerevisiae deletion strains, locus YNL298W, strain CLA4 (second series), stronger effect = lower value.
[21] abbreviates: S. cerevisiae deletion strains, locus YNL322C, strain KRE1, stronger effect = lower value.
Where [22] appears, read: S. cerevisiae deletion strains, locus YNR030W, strain Alg12, stronger effect = lower value.
Setting [23] is: S. cerevisiae deletion strains, locus YPL055C, strain LGE1, stronger effect = lower value.
The mark [24] stands for this setting: S. cerevisiae deletion strains, locus YPL241C, strain CIN2, stronger effect = lower value.
[25] abbreviates: S. cerevisiae deletion strains, locus YPR135W, strain CTF4, stronger effect = lower value.

For `Nc1nc(OCc2ccccc2)c2[nH]cnc2n1`, the normalized growth is 0.994 (S. cerevisiae deletion strains, locus YAL040C, strain CLN3, stronger effect = lower value); 1 (S. cerevisiae deletion strains, locus YCL061C, strain MRC1 (second series), stronger effect = lower value); 1.02 (S. cerevisiae deletion strains, locus YDR363W, strain ESC2, stronger effect = lower value); 1 (S. cerevisiae deletion strains, locus YER002W, strain NOP16, stronger effect = lower value); 1 under setting [1]; 0.999 under setting [2]. In addition, the normalized growth is 0.982 (S. cerevisiae deletion strains, locus YNL175C, strain NOP13, stronger effect = lower value); 0.984 (S. cerevisiae deletion strains, locus YNL197C, strain WHI3, stronger effect = lower value); 1.02 (S. cerevisiae deletion strains, locus YNL224C, strain SQS1, stronger effect = lower value); 1.01 (S. cerevisiae deletion strains, locus YOR083W, strain WHI5 (second series), stronger effect = lower value).
As for `O=[N+]([O-])c1ccc(N2CCCCC2)nc1N1CCCCC1`, the normalized growth under setting [3] is 0.967; the normalized growth under setting [4] was 0.96; the normalized growth under setting [5] was 0.978; the normalized growth under setting [6] is 0.961; the normalized growth under setting [7] is 0.95; the normalized growth under setting [8] was 0.963. Also, the normalized growth was 0.961 (S. cerevisiae deletion strains, locus YGR229C, strain SMI1, stronger effect = lower value); 0.587 (active) under setting [9]; 0.943 under setting [10]; 0.954 under setting [11]; 0.977 under setting [12]; 0.914 under setting [13]. The normalized growth by setting is: under setting [14], 0.581 (active); under setting [15], 0.954; under setting [16], 0.568 (active); under setting [17], 0.59 (active); under setting [18], 0.9; under setting [19], 0.944 (active). Also, the normalized growth by setting is: under setting [1], 0.95; under setting [2], 0.909 (active); under setting [20], 0.906; under setting [21], 0.921 (active); under setting [22], 0.89; under setting [23], 0.908. The normalized growth was 0.803 (active) under setting [24] and 0.587 (active) under setting [25].
Take `O=[N+]([O-])c1cc(C(F)(F)F)c(N2CCCCC2)cc1N1CCCCC1`: the normalized growth is 0.996 under setting [3]; 0.994 under setting [4]; 1.03 under setting [5]; 1.01 under setting [6]; 0.967 under setting [7]; 1.01 under setting [8]. Besides, the normalized growth runs as follows: under setting [9], 1.01; under setting [10], 0.98; under setting [11], 0.977; under setting [12], 1.01; under setting [13], 0.996; under setting [14], 0.864. In addition, the normalized growth reads like this: under setting [15], 0.974; under setting [16], 0.915; under setting [17], 0.972; under setting [18], 0.973; under setting [19], 0.983; under setting [1], 1.01. The normalized growth is 1.02 (S. cerevisiae deletion strains, locus YMR307W, strain GAS1, stronger effect = lower value); 1.03 under setting [2]; 1.03 under setting [20]; 0.989 under setting [21]; 0.989 under setting [22]; 0.978 under setting [23]. Moreover, the normalized growth was 1.02 under setting [24]; 0.977 under setting [25]; 0.992 (S. cerevisiae strains, strain wild type, stronger effect = lower value).
